Drawing on ChEMBL document CHEMBL3988442, “University of Dundee, Small-Polar-MMV Screening Library” (2021), this text covers Percent Effect for twelve compounds.

Holding throughout (parameters): scale not given: direction of the effect not stated beside the values
The target in assay [1] is Protein translocase subunit SecA (Escherichia coli (strain K12)) (UniProt P10408). Kind of assay: Assay to Identify E. coli SecA ATPase Inhibitors. It counts as functional. The note with it: 30 µM.
Assay [2] addresses T1, Ubiquitin-activating enzyme e1, putative (Leishmania donovani (strain BPK282A1)) (UniProt E9BSI1).
T1 sequence (whole entry): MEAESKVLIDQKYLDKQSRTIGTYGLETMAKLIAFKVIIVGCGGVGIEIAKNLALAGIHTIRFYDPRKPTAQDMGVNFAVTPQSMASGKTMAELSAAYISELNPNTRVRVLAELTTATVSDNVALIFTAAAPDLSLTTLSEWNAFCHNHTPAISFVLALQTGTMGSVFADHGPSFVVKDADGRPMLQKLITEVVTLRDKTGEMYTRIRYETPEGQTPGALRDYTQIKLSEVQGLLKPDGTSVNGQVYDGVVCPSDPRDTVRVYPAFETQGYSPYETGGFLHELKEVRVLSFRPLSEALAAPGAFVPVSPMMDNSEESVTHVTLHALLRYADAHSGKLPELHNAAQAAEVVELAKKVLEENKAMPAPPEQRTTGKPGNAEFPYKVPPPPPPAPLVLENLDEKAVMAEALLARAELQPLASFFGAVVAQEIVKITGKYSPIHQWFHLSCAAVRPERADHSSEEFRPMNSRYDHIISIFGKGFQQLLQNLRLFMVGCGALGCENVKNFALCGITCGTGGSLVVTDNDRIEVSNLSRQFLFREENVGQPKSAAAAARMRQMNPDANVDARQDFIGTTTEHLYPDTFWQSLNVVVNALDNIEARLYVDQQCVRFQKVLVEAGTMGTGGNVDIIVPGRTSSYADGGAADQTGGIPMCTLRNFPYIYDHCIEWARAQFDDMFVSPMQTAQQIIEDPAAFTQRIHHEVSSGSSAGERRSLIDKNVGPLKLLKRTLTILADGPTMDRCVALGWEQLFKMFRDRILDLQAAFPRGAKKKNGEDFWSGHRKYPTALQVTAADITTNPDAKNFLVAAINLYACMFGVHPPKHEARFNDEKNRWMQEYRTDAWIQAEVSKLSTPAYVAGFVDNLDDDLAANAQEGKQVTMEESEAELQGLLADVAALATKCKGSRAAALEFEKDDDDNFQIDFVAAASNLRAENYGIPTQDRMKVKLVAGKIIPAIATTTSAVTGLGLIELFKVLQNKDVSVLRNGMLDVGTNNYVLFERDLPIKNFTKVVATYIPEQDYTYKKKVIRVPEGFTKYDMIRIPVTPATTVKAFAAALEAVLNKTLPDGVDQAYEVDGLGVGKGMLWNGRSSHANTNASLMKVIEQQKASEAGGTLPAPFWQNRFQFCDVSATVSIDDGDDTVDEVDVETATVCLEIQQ
Description: Leishmania donovani Ubiquitin Activating Enzyme (LdE1). It counts as functional. The note with it: 30 µM.

Assay [3] addresses Sialic acid-binding Ig-like lectin 9 (Homo sapiens) (UniProt Q9Y336). Kind of assay: Hs-Siglec9 ALPHAscreen SOP 20170721. The note with it: 10 µM. (In general: In Alpha technology, singlet oxygen from a donor bead excites a nearby acceptor bead.)
The subject of the next assay is Trypanosoma cruzi. Kind of assay: Trypanosoma cruzi phosphomannomutase and mannose-1-phosphate guanylyltransferase assay. The note with it: 10 µM. It counts as functional.
The target of assay [4] is T2, Arginase-2, mitochondrial (Homo sapiens) (UniProt P78540).
T2 sequence (whole entry): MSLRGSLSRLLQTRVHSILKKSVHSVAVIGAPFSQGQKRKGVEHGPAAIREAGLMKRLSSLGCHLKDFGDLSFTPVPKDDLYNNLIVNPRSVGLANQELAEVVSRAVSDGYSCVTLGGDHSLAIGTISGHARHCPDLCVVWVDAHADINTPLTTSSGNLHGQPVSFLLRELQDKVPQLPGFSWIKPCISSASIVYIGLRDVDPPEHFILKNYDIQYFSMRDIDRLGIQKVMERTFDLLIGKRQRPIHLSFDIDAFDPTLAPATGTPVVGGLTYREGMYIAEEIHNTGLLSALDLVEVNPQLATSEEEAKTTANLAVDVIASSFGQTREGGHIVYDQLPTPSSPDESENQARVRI
Kind of assay: in vitro enzyme assay to detect the production of urea directly proportional to the activity of Arginase II. Also: in the data most compounds retested in dose-response had high values. It counts as functional. The note with it: 33.3 µM.

Assay [5] deals with T3, Proteasome subunit beta (Trypanosoma cruzi) (UniProt O96673).
T3 sequence (whole entry): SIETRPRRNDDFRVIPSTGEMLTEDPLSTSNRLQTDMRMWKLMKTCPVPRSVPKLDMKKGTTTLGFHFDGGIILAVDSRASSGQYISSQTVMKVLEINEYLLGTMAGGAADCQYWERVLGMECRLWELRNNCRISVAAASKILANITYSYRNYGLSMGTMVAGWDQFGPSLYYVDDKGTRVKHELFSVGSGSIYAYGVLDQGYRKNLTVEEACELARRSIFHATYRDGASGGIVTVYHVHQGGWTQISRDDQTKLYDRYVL
Description: Trypanosoma cruzi proteasome chymotrypsin-like activity (TcProtChymo) assay. Also: in the data most compounds retested in dose-response had high values. Format: functional. The note with it: 9.37 µM.

The species entered for the next assay is Homo sapiens. Kind of assay: To identify inhibition of the IFN signalling (Jak-Stat) pathway via expression of an eGFP reporter gene under the control of an IFN-stimulated response element (ISRE) containing MxA promoter. Format: functional. The note with it: 30 µM. In general terms: In a reporter assay the amount or activity of a reporter protein is the signal.

Assay [6] deals with T4, Tyrosyl-tRNA synthetase, putative (Trypanosoma cruzi (strain CL Brener)) (UniProt Q4DSP6).
T4 sequence (whole entry): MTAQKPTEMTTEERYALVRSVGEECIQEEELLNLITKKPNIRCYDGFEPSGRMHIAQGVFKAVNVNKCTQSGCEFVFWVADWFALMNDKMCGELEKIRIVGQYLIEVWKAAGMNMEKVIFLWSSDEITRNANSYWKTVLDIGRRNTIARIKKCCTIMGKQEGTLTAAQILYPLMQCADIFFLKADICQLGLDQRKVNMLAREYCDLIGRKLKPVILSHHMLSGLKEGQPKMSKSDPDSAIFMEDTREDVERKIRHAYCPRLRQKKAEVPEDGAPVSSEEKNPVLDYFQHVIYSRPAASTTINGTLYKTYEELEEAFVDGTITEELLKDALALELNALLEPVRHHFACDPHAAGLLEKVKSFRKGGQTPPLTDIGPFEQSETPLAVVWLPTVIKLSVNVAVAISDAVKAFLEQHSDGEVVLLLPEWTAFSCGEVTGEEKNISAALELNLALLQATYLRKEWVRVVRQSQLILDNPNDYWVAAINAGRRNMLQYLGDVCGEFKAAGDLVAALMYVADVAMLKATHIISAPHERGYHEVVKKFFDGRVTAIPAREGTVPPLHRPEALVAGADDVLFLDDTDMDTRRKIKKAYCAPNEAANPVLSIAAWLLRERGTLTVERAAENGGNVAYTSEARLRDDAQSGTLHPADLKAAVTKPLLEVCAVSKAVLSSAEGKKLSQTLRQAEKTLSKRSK
Description: Trypanosoma cruzi tyrosyl tRNA synthetase (TcYRS) _High Tyrosine SOP. Also: in the data most compounds retested in dose-response had high values. It counts as functional. The note with it: 30 µM.

Assay [7] addresses T4, Tyrosyl-tRNA synthetase, putative (Trypanosoma cruzi (strain CL Brener)). Kind of assay: Trypanosoma cruzi tyrosyl tRNA synthetase (TcYRS) SOP. It counts as functional. The note with it: 30 µM.
Assay [8] concerns the target Chromo domain-containing protein 1 (Saccharomyces cerevisiae (strain ATCC 204508 / S288c) (Baker's yeast)) (UniProt P32657). Description: ScCHD-1 Enzyme Inhibition Assay. Also: in the data most compounds retested in dose-response had high values. The note with it: 30 µM. It counts as functional.

The structures appear in SMILES notation. For part of these data: Results with a measured potency or affinity are listed apart.

Chain of Chromo domain-containing protein 1 (Saccharomyces cerevisiae (strain ATCC 204508 / S288c) (Baker's yeast)) (P32657 whole entry, the tested form may be a part): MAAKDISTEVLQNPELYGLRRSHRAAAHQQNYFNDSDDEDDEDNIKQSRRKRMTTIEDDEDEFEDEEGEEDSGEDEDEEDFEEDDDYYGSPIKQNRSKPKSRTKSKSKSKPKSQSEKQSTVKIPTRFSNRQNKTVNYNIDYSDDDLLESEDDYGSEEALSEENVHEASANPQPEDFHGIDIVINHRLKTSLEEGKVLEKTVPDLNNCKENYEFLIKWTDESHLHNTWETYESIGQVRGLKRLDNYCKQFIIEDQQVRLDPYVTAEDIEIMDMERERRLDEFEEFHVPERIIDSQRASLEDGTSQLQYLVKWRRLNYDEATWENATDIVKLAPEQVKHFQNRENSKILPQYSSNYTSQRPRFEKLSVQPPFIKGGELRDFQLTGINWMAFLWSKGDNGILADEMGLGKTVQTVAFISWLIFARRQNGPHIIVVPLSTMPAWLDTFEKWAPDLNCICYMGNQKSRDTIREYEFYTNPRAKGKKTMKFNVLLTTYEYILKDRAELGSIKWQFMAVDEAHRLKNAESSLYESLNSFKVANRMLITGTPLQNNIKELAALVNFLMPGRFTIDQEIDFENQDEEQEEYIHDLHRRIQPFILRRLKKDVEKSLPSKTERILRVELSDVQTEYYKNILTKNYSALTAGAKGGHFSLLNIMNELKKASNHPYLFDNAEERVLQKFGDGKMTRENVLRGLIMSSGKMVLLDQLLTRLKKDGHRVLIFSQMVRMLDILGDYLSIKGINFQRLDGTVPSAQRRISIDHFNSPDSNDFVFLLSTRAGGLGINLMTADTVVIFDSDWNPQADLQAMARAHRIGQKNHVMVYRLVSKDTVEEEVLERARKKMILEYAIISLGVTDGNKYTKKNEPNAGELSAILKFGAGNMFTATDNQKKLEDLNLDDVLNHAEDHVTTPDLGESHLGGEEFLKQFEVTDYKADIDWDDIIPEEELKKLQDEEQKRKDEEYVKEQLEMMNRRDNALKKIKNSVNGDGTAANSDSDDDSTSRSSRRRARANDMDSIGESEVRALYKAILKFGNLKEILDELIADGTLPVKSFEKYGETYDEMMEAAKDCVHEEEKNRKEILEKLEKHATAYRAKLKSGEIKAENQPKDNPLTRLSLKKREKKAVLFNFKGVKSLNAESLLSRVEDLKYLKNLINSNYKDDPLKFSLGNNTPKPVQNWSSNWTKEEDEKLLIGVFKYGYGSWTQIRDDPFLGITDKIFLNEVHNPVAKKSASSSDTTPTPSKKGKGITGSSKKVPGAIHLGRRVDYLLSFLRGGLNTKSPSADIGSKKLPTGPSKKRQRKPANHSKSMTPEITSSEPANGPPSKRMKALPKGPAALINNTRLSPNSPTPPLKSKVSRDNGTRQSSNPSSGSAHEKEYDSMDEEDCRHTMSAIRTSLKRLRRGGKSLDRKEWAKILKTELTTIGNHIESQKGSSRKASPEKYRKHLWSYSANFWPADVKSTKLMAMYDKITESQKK
Chain of Protein translocase subunit SecA (Escherichia coli (strain K12)) (P10408 whole entry): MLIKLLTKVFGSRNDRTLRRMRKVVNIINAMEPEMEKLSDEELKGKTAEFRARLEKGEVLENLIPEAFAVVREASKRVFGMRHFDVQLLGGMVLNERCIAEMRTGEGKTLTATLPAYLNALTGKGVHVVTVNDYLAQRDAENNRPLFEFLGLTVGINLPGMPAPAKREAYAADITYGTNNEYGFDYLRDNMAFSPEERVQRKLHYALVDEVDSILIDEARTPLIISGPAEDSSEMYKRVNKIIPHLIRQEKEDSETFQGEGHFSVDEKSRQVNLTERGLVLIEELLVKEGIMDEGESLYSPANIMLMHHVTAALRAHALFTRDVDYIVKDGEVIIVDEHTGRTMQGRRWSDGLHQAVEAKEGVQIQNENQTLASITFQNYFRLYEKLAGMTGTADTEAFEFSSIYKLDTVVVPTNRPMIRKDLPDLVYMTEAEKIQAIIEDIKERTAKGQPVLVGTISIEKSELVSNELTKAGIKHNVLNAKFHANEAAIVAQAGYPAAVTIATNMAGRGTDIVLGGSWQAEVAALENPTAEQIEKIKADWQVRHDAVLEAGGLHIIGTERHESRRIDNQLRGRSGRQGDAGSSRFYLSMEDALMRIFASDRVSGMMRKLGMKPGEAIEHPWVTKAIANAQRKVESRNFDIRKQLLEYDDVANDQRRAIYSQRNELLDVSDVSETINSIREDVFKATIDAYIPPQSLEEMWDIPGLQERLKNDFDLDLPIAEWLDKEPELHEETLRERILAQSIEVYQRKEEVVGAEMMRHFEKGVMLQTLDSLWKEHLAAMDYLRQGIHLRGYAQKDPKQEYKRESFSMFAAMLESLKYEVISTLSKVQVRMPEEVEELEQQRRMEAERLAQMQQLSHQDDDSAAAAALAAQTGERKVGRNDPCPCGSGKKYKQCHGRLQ
Chain of Sialic acid-binding Ig-like lectin 9 (Homo sapiens) (Q9Y336 whole entry): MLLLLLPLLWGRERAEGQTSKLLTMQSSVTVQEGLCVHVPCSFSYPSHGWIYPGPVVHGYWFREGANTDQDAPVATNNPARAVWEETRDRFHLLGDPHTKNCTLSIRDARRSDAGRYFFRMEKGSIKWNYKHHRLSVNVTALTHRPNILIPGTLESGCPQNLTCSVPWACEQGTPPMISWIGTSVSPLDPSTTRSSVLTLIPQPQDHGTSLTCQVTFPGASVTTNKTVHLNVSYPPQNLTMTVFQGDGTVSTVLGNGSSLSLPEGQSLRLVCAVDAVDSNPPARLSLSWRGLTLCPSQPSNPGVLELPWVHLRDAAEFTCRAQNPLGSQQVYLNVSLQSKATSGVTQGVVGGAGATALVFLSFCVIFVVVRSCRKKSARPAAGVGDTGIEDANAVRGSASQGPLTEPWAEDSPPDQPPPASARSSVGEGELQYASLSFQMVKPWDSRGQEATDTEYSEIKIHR

For the compound `O=C(COCc1ccccc1)N1CCC(OCc2cccnc2)CC1`, the Percent Effect in assay [1] was -7.79%; in [2], 2.7%; in [3], 2.89%; in the assay on Trypanosoma cruzi, -4.95%; in [4] it was -0.35%; in assay [5], 9.42%. Moreover, the Percent Effect is 35.8% in the assay listed under Homo sapiens, 5.85% in assay [6], 12.2% in [7] and -2.8% in assay [8].

In the case of `Cc1nccn1-c1cccc(C2CCCN(C(=O)c3cc[nH]n3)C2)n1` (stereo not given), the Percent Effect in [1] was 0.661%; in assay [2], 25.3%; in [3], -9.09%; with Trypanosoma cruzi, 0.395%; in assay [4], -3.98%; in assay [5], 17.9%. In addition, the Percent Effect in the assay filed under Homo sapiens was 32.9%; in assay [6] it was 1.06%; in assay [7], 10%; in assay [8], -7.28%.

As to `CC(C)NC(=O)N1CCC2(C1)CN(c1ccsc1)C(=O)CN2C` (stereo not given), the Percent Effect is -2.47% in assay [1]; 9.09% in [2]; -13.1% in [3]; -3.41% in the assay on Trypanosoma cruzi; 5.26% in assay [4]; 20.6% in assay [5]. Also, the Percent Effect in the assay filed under Homo sapiens is -8.36%; in assay [6], 6.84%; in assay [7], 10.3%; in assay [8], 10.4%.

For `CCc1n[nH]c(C2CN(C(=O)c3nc(C)ncc3Cl)CCO2)n1` (stereo not given), the Percent Effect was -2.86% in assay [1]; 7.79% in assay [2]; 9.79% in assay [3]; -2.24% in the assay on Trypanosoma cruzi; 1.43% in assay [4]; -0.351% in assay [5]. For the same compound, the Percent Effect in the assay listed under Homo sapiens amounted to 2.84%; in assay [6], 2.94%; in [7] it was 7.06%; in assay [8] it was 2.12%.

Regarding `NC(=O)c1cc(C2CCCN(CCCOc3ccccc3)C2)n[nH]1` (stereo not given), the Percent Effect in assay [1] is 1.07%; in [2], -15.4%; in assay [3], 18.7%; in the assay with Trypanosoma cruzi, -0.282%; in assay [4], 6.15%; in assay [5] it was 1.79%. Also, the Percent Effect was 0.734% in the assay listed under Homo sapiens, 1.44% in assay [6], -1.21% in assay [7] and -4.36% in [8].

As for `Cc1c(F)cccc1CN1CCn2nc(CNC(=O)N(C)C)cc2C1`, the Percent Effect in [1] was -5.26%; in [2], 10.8%; in assay [3], 14.7%; in the assay with Trypanosoma cruzi, 9.21%; in assay [4] it was 28.3%; in assay [5], 8.05%. The Percent Effect in the assay listed under Homo sapiens is 4.47%; in [6], 5.85%; in assay [7] it was 17.1%; in [8] it was -7.8%.

`Cc1cc(C2CCCN2Cc2cc(=O)n(C)c(=O)n2C)on1` (stereo not given): the Percent Effect in assay [1] was -4.6%; in [2] it was 2.67%; in [3] it was 1.58%; with Trypanosoma cruzi it was 3.21%; in assay [4], 0.444%; in [5] it was 1.27%. Moreover, the Percent Effect in the assay filed under Homo sapiens is 14.5%; in assay [6], 2.63%; in assay [7], 5.13%; in assay [8] it was -4.48%.

Take `CN1CCN(c2cc(CNC(=O)c3ccc(=O)[nH]n3)ccn2)CC1`: the Percent Effect is -0.863% in assay [1]; 12.8% in assay [2]; -10.3% in assay [3]; -2.16% in the assay on Trypanosoma cruzi; 9.43% in assay [4]; 9.81% in assay [5]. The Percent Effect in the assay listed under Homo sapiens is 23.3%; in assay [6], 6.22%; in assay [7], 18.1%; in assay [8], -2.33%.

For `CCc1nc(C)c(C(=O)NCCN2CCN(C(C)=O)CC2)s1`, the Percent Effect in assay [1] is -2.42%; in assay [2], 10.4%; in assay [3], 4.38%; in the assay on Trypanosoma cruzi, -0.373%; in assay [4] it was 1.43%; in [5], -0.702%. Also, the Percent Effect in the assay filed under Homo sapiens was 15.7%; in [6], 7.84%; in [7], 21.2%; in assay [8], -6.18%.

For the compound `Cc1cc(CNc2cc(Cl)ccc2Cl)no1`, the Percent Effect was -0.772% in assay [1]; 0% in assay [2]; 3.56% in assay [3]; 4.79% in the assay on Trypanosoma cruzi; 0% in assay [4]; 4.69% in assay [5]. Besides, the Percent Effect is 8.6% in the assay filed under Homo sapiens, -11% in assay [6], 6.02% in [7] and -0.0633% in [8].

On to `CN(C)c1cc(CNC(=O)Nc2ccc(S(C)(=O)=O)nc2)ccn1`, for which the Percent Effect was -1.24% in assay [1]; 10.3% in [2]; -5.84% in assay [3]; 0.845% with Trypanosoma cruzi; 1.64% in assay [4]; 10.3% in assay [5]. Moreover, the Percent Effect in the assay listed under Homo sapiens was -0.626%; in assay [6] it was 6.22%; in assay [7], 25.3%; in assay [8] it was -2.59%.

In the case of `Cn1cc(CNCC2Cn3nnc(-c4ccccc4)c3CO2)cn1` (stereo not given), the Percent Effect in assay [1] is -4.8%; in assay [2] it was 6.49%; in [3] it was 9.99%; in the assay with Trypanosoma cruzi, 4.97%; in [4] it was 13%; in assay [5] it was 4.68%. Further, the Percent Effect in the assay filed under Homo sapiens was -2.48%; in assay [6], 2.63%; in assay [7], 10.3%; in assay [8], 19%.
